BoNT F protease: BoNT/F light chain protease inhibitors, primary screen, biochemical, flow cytometry, MLPCN library. Botulinum neurotoxin type F light chain protease (Clostridium botulinum). Multiplex microsphere protease cleavage assay. inhibition, % at 10 µM. 360,000 compounds, 0.22% hits. AID 588497, 2011; in the data active means inhibition above about 35%, passing the limit was not always enough; inconclusive means no clear call, values can overlap the other calls; further: plate controls were buffer without enzyme for full effect and enzyme alone for no effect
VHR inh abs: VHR1 phosphatase inhibitors, primary screen, biochemical, absorbance, uHTS; 290,000 compounds, 0.52% hits; inhibition, % at 13.3 µM; recombinant VHR phosphatase, pNPP absorbance; Dual specificity protein phosphatase 3 (Homo sapiens), P51452; in the data active means inhibition above about 50%
Anthrax LF inh2: Bacillus anthracis LF protease inhibitors, primary screen, biochemical, multiplex microsphere, MLPCN library; Lethal factor (Bacillus anthracis), P15917; inhibition, % at 10 µM; multiplex microsphere protease cleavage assay; 360,000 compounds, 0.12% hits; AID 588501, 2011; further: plate controls were buffer without enzyme for full effect and enzyme alone for no effect
Target sequence (P15917 whole entry, looked up): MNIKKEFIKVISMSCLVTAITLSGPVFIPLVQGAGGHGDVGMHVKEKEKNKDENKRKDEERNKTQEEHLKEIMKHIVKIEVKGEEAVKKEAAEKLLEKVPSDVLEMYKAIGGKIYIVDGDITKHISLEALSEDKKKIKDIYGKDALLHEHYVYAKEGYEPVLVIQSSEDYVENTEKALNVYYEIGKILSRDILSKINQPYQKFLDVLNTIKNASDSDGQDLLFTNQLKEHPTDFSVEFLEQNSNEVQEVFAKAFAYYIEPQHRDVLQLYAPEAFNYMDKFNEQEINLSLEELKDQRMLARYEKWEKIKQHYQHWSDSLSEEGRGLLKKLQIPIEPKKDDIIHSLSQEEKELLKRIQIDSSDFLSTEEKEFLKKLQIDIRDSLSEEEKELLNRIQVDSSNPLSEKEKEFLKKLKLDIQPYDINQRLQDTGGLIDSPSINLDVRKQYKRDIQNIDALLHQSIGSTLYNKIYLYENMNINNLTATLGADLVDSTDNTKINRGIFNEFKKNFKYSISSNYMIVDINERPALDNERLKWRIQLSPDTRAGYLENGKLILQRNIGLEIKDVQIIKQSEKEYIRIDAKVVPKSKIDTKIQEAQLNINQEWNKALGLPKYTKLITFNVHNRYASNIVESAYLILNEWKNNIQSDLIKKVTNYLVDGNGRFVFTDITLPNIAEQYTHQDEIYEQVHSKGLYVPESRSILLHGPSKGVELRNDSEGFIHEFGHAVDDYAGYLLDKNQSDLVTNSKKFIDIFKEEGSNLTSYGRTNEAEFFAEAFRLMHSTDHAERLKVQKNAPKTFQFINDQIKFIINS
MazF activator: activators of E. coli MazEF toxin-antitoxin RNase, primary screen, biochemical, fluorescence, uHTS | Endoribonuclease toxin MazF (Escherichia coli (strain K12)), P0AE70 | FAM/BHQ RNA-DNA oligo cleavage fluorescence, 5 h | activation, % at 20 µM | 350,000 compounds, 0.32% hits | AID 504720, 2011; in the data active means activation above about 50%
Bead autofluor: flagged as autofluorescent in microsphere protease counterscreen; 360,000 compounds, 3.1% hits; compound autofluorescence counterscreen, microsphere flow cytometry; hits give high values; fluorescence intensity (concentration not given with the values); AID 624483; in the data active means fluorescence intensity above about 16000; inconclusive means no clear call, values can overlap the other calls
BoNT-A LC inh2: BoNT/A light chain protease inhibitors, primary screen, biochemical, flow cytometry, MLPCN library | Botulinum neurotoxin type A light chain protease (Clostridium botulinum A str. ATCC 3502) | multiplex microsphere protease substrate cleavage | inhibition, % at 10 µM | 360,000 compounds, 0.17% hits | AID 588499, 2011; further: plate controls were buffer without enzyme for full effect and enzyme alone for no effect
* = called active by the depositor; i = inactive; ? = inconclusive; . = no result given. Shown are actives, neighbours in structure and some others; about 4% of the full set was active somewhere. Unless noted, no stated cut-off is given here; in the data, active means inhibition above about 30%; inconclusive means no clear call, values can overlap the other calls; inactive means below that.

SMILES | BoNT F protease | VHR inh abs | Anthrax LF inh2 | MazF activator | Bead autofluor | BoNT-A LC inh2
CCOc1ccc(NC(=O)c2ccccc2OCC(=O)c2ccc(C)cc2)cc1 | 2 | 17 | 0 | 1 | 23534* | -1
CC12CCC(=O)N1C(C(=O)Nc1ccc(F)cc1)CS2 (stereo not given) | -6 | 37 | -3 | 1 | 5458 | 1
Cn1cccc1C(=O)OCC(=O)c1cc2ccccc2o1 | -3 | 17 | -5 | 11 | 20874* | ?
CN(C(=O)COC(=O)C12CC3CC(CC(Cl)(C3)C1)C2)C1(C#N)CCCCC1 | -4 | . | 0 | 5 | 4018 | 0
O=C(c1cc(C2CC2)nc2ccc(Br)cc12)N1N=C(C(F)F)CC1(O)C(F)F (stereo not given) | -1 | 0 | -2 | -7 | 22047* | 2
O=C1C=C(c2cc3ccccc3s2)C[C@@H](c2ccc3c(c2)OCO3)C1 | -13 | . | -8 | -6 | 3008 | 0
Cc1cc(C)c(C(=O)/C=C/c2ccc(C(C)C)cc2)c(=O)[nH]1 | 5 | 28 | -1 | 4 | 17863* | 5
Cc1ccc(OCC(O)Cn2c(=N)n(CCN3CCCCC3)c3ccccc32)cc1 (stereo not given) | -6 | -10 | -4 | 7 | 24505* | -1
COc1ccc(-c2oc3ncnc(NCCCN4CCOCC4)c3c2-c2ccc(OC)cc2)cc1 | -14 | 4 | 0 | -9 | 10421 | 0
CC(C)(C)OC(=O)N/N=C\c1ccc(OC(=O)c2cccs2)cc1 | 9 | 2 | 5 | -1 | 7408 | 1
O=C(Cn1nc(C(=O)O)c2ccccc2c1=O)Nc1cc(Cl)ccc1-n1cncn1 | -11 | . | -3 | -13 | 5974 | -2
CC1=C(C(=O)c2ccccc2)C(c2cn(-c3ccccc3)nc2-c2ccc(Cl)cc2)NC(=S)N1 (stereo not given) | -2 | 19 | -5 | -3 | 19559* | 2
CC(C)(C)NC(=O)C1CC(=O)OC12CCCCC2 (stereo not given) | -2 | 32 | -2 | 3 | 2844 | 0
Nc1nnc(SCC(=O)Nc2ccc3c(c2)OCCO3)s1 | -4 | -10 | -14 | 5 | 17217* | -2
Brc1ccc(C2=Nn3cnnc3SC2)cc1 | 6 | 18 | 8 | 6 | 3527 | 0
Cc1ccc(CC(NC(=O)c2ccccc2)C(=O)NC(C)C(=O)O)cc1 (stereo not given) | 3 | 18 | 3 | 7 | 21689* | 5
O=C(c1ccc(=O)oc1)N1CCCc2ccccc21 | -9 | 8 | -4 | 3 | 2986 | 0
CCOc1ccccc1N1CCN(C(=O)c2cc[n+]([O-])cc2)CC1 | 13 | 16 | 0 | 12 | 5032 | 1
Cc1ccccc1-c1cc(C(=O)NCc2ccc(OC(F)(F)F)cc2)n(CC2CC(c3cccnc3)=NO2)n1 (stereo not given) | -1 | . | -4 | -4 | 2999 | 0
CC1CC(=O)N(Cc2ccccc2)c2ccccc2N1C=O (stereo not given) | 0 | 14 | -5 | 8 | 20499* | 0
CC(=O)Nc1ccc(NC(=O)c2cccc3ccccc23)cc1 | ? | 60* | 5 | 12 | 4254 | -1
COc1cc2c(cc1OC)CN(C(=O)CCCN1C(=O)c3ccccc3C1=O)CC2 | -2 | 7 | -2 | 1 | 22299* | ?
CCOC(=O)CSCC(=O)Nc1cc(C)ccc1C | -10 | -1 | -2 | -1 | 26149* | -9
O=C(NCCCN1CCOCC1)c1ccc(CS(=O)(=O)c2ccc(Br)cc2)o1 | -4 | 27 | -2 | -2 | 4344 | 0
COc1ccc(OC)c(C2/C(=C(/O)c3cnn(-c4ccccc4)c3C)C(=O)C(=O)N2CCN(C)C)c1 (stereo not given) | 1 | . | 1 | 0 | 4941 | 0
SMILES | BoNT F protease | VHR inh abs | Anthrax LF inh2 | MazF activator | Bead autofluor | BoNT-A LC inh2
Cc1ccc(-c2csc3nc(C)n(-n4c(C)ccc4C)c(=O)c23)o1 | -8 | 22 | -2 | -1 | 3228 | 0
Cc1ccc(C)c(OCC(=O)NNC(=O)CCN2CCN(c3ccccc3)CC2)c1 | 0 | . | -6 | 1 | 8649 | 1
C/C(=N\Nc1cc(N2CCOCC2)nc(C)n1)c1ccc(F)cc1 | ? | 2 | 0 | 1 | 3805 | 0
CC1CCCC(NC(=O)c2cc(S(=O)(=O)N3CCCCC3)c[nH]2)C1C (stereo not given) | -6 | . | -6 | . | 4227 | -1
COCCn1cc(C(=O)N2CCC3(CC2)OCCO3)c2c3ccccc3n(C)c2c1=O | 1 | -9 | -1 | -4 | 9721 | 0
Cc1ccc(CN2C(=O)CCC2C(=O)NCc2cccnc2)cc1 (stereo not given) | 2 | 33 | -6 | -3 | 21210* | 4
CCCCN(CC)Cc1ccc(CNC(=O)Nc2ccc(OCC)cc2)o1 | 1 | 0 | -1 | 3 | 20423* | 1
CCN(CC)CCCNC(=O)c1cn(-c2cccc(OC)c2)c(=O)c2ccccc12 | 2 | 31 | 3 | 9 | 3865 | -2
COc1ccc(Nc2nc(N)nc(CSc3nncn3C)n2)cc1 | 2 | 30 | -4 | -6 | 16635* | -1
COCC(C)n1c(C)cc(C(=O)COC(=O)c2c(NC(C)=O)sc(C)c2C)c1C (stereo not given) | -16 | 13 | 3 | 29 | 3376 | 0
NC1=NC2(CCCCC2)N(c2ccc(F)cc2)C(N)=N1 | 11 | 53* | -2 | 7 | 3563 | 0
COc1ccc(Oc2nnnn2-c2ccccc2)cc1 | -4 | 3 | -3 | -3 | 22772* | ?
CC(C)(C)c1cc(Cc2ccccc2)[nH]n1 | -2 | 8 | -5 | -1 | 23025* | ?
C1CCN(c2nc3nonc3nc2N2CCCCC2)CC1 | -4 | 30 | -4 | 5 | 24347* | -3
CCOc1cc2[nH]c(=S)n(CCCC(=O)N3CCC4(CC3)OCCO4)c(=O)c2cc1OCC | 0 | 27 | 1 | 9 | 22729* | -1
CC1CN(S(=O)(=O)c2ccccc2)CC(C)O1 (stereo not given) | 0 | -8 | 0 | -1 | 23507* | ?
O=C(CNS(=O)(=O)N1CCOCC1)N/N=C/c1cccnc1 | -4 | -3 | 1 | -30 | 1956 | 0
COc1ccc(C2C(=O)N(C3CCCCC3)CC(=O)N2CC2COc3ccccc3O2)cc1 (stereo not given) | 7 | 26 | -2 | -1 | 21276* | 5
CCCN1CCc2c(sc(NC(=S)NC(=O)c3ccccc3)c2C#N)C1 | -105 | 8 | -65 | 44 | 2843 | 58*
CCOC(=O)N1CCN(C(=O)CN(c2ccc(OCC)cc2)S(C)(=O)=O)CC1 | 2 | 4 | -1 | 6 | 22023* | 1
Cc1cc(C)n2nc(C(=O)N/N=C/c3c4ccccc4cc4ccccc34)nc2n1 | -28 | 28 | -3 | 0 | 2385 | -4
CCOc1ccc(C(=O)COc2ccc(NC(C)=O)cc2)cc1 | 5 | -6 | -2 | -5 | 3073 | 0
Cc1cc(C)n(C(=O)c2ccc(C)c(S(=O)(=O)N3CCCCC3)c2)n1 | 0 | 33 | 0 | 4 | 16992* | -2
